{"source": "PubChem BioAssay (Tox21)", "note": "Values joined by “and” are separate entries in the source; they are usually repeats but may differ in a detail not shown here. Equal entries are not always repeated. Inconclusive results are not listed. A call without a number means that no potency is given here. Active and inactive are the calls of the source. Calls come from the whole dose curve; as a rule, active = well fitted cell-killing curve with a large enough effect in the repeat runs; inconclusive = weak or mixed curves; inactive = flat fitted curve, though single readings scatter. Potency is the fitted concentration of half-maximal effect."}
{"experiment": "qHTS RealTime-Glo MT Cell Viability Assay in HepG2 cells - 24 hour (AID 1224867); note: nearly all actives have a fitted effect of over 50% in size", "details": "RealTime-Glo luminescence; series mostly up to 76.8 µM", "from_the_text": "U.S. Tox21 Program National Center for Advancing Translational Sciences [NCATS] NIH Chemical Genomics Center [NCGC] U.S. Environmental Protection Agency [EPA] National Institutes of Environmental Health Sciences [NIEHS] National Toxicology Program [NTP] U.S. Food and Drug Administration [FDA] Tox21 Assay Overview: Measure of cell viability is critical in the cell-base assay. Analysis of cell viability is necessary for the characterization of cell responses to cytotoxic drugs and environmental stress. A RealTime-Glo MT Cell Viability Assay to monitor cell viability in real time of continues cell culture during 40 hours of compound treatment was used to screen Tox21 10K library compounds in HepG2 cells. The RealTime-Glo MT Cell Viability Assay is a nonlytic, homogeneous, bioluminescent method to measure cell viability in real time using a simple, plate-based method. The assay involves adding NanoLuc luciferase and a cell-permeant prosubstrate to cells in culture. Viable cells reduce the proprietary prosubstrate to generate a substrate for NanoLuc luciferase. This substrate diffuses from cells into the surrounding culture medium, where it is rapidly used by the NanoLuc Enzyme to produce a luminescent signal. The signal correlates with the number of viable cells, making the assay well suited for cytotoxicity studies.\nTox21 Assay Protocol Summary: The mixture of HepG2 cell suspension and reagents were dispensed at 600cells/6 ul/well in 1536-well tissue culture treated black solid bottom plates using a Multidrop dispenser. After the assay plates were incubated at a 37 C/5% CO2 incubator for 5 hours, 23 nL of compounds dissolved in DMSO, positive and negative controls was transferred to the assay plate by a pintool work station. The plates were incubated at 37 C for 40 hours. The luminescence intensity were measured at 0h, 8h, 16h, 24h, 32h and 40h time points using ViewLux plate reader during compound treatment."}
{"smiles": "C/C=C/CO", "Potency": "inactive"}
{"smiles": "CC(=O)C=O", "Potency": "inactive"}
{"smiles": "CCCCCCS", "Potency": "inactive"}
{"smiles": "CCO[Si](C)(C)OCC", "Potency": "inactive"}
{"smiles": "Cc1cnccn1", "Potency": "inactive"}
{"smiles": "O=C1c2c(O)ccc([N+](=O)[O-])c2C(=O)c2c([N+](=O)[O-])ccc(O)c21", "Potency": "38.5 µM (active)"}
{"smiles": "Oc1cc2ccccc2cc1O", "Potency": "inactive"}
{"smiles": "CCCCCCCCCCCC(=O)N(CC)CC", "Potency": "inactive"}
{"smiles": "CCN(CC)CCOc1ccc(C(O)(Cc2ccc(Cl)cc2)c2ccc(C)cc2)cc1", "note": "(stereo not given)", "Potency": "23.9 µM (active)"}
{"smiles": "Cn1cccc1", "Potency": "inactive"}
{"smiles": "CCCCCCCC(C)=O", "Potency": "inactive"}
{"smiles": "CC(C)C(=O)OCc1ccccc1", "Potency": "inactive"}
{"smiles": "O=Cc1ccc(F)cc1", "Potency": "inactive"}
{"smiles": "CCCCCCCCCCOCC(O)CN", "note": "(stereo not given)", "Potency": "15.1 µM (active)"}
{"smiles": "Cc1ccc(O)cn1", "Potency": "inactive"}
{"smiles": "CCCCCCCC/C=C/CCCOC(C)=O", "Potency": "inactive"}
{"smiles": "CN1CCN(C2Cc3ccccc3Sc3ccc(Cl)cc32)CC1", "note": "(stereo not given)", "Potency": "23.9 µM (active)"}
{"smiles": "O=S(=O)(O)c1cc(S(=O)(=O)O)c2ccc3c(S(=O)(=O)O)cc(S(=O)(=O)O)c4ccc1c2c43", "activity change, negative = cytotoxicity": "3.52% [at 15.8 µM] (inactive)"}
{"smiles": "Nc1cc(Cl)c([N+](=O)[O-])cc1O", "Potency": "inactive"}
{"smiles": "CCc1ccc(C)nc1", "Potency": "inactive"}
{"smiles": "CCCCCCCCCCCCCC[n+]1ccccc1", "Potency": "19.5 µM (active)"}
{"smiles": "COC(=O)[C@]1(C)CCC[C@@]2(C)[C@H]1CC=C1C=C(C(C)C)CC[C@@H]12", "Potency": "inactive"}
{"smiles": "CCOC(/C=C(\\C)CCC=C(C)C)OCC", "Potency": "inactive"}
{"smiles": "O=C1OC(OC(=O)c2cccnc2Nc2cccc(C(F)(F)F)c2)c2ccccc21", "note": "(stereo not given)", "Potency": "inactive"}
{"smiles": "CNC(=S)NN", "Potency": "inactive"}
{"smiles": "CCN=C1C=CC(=C(c2ccc(N(CC)CC)cc2)c2ccc(N(CC)CC)cc2)c2ccccc21", "Potency": "17.3 µM (active)"}
{"smiles": "CC(C)N=C(N)/N=C(\\N)Nc1ccc(Cl)cc1", "Potency": "inactive"}
{"smiles": "CSc1c(Cl)c(Cl)c(Cl)c(Cl)c1Cl", "Potency": "inactive"}
{"smiles": "CC(C)OC(=O)c1cc(C(=O)OC(C)C)cc([N+](=O)[O-])c1", "Potency": "inactive"}
{"smiles": "COC(=O)CC(C)CCC=C(C)C", "note": "(stereo not given)", "Potency": "inactive"}
{"smiles": "O=c1cccc[nH]1", "Potency": "inactive"}
{"smiles": "CC1CNCC(C)O1", "note": "(stereo not given)", "Potency": "inactive"}
{"smiles": "CCCCCCCCCCCCOC(=O)c1cc(O)c(O)c(O)c1", "Potency": "54.7 µM (active) and 49 µM (active)"}
{"smiles": "CCOCN(C(=O)CS(=O)(=O)O)c1c(C)cccc1CC", "Potency": "inactive"}
{"smiles": "CC[N+](CC)(CC)Cc1ccccc1", "Potency": "inactive"}
{"smiles": "CC(C)=C1CC[C@@H](C)CC1=O", "Potency": "inactive"}
{"smiles": "Brc1ccccc1-c1ccccc1", "Potency": "inactive"}
{"smiles": "NC(=O)c1nc(-c2cccc(-c3cc(F)ccc3OCC(F)(F)C(F)(F)F)c2)n[nH]1", "Potency": "inactive"}
{"smiles": "CCc1cccc(CC)c1NC(=O)C(=O)O", "Potency": "inactive"}
{"smiles": "CCOC(=O)[C@@](C)(N)Cc1ccc(O)c(O)c1", "Potency": "inactive"}
